Results as given in PubChem BioAssay (NCI).
Where “and” joins values, the source holds several entries; their conditions need not be identical. Equal entries are not always repeated. This is part of a sample that, as a whole, favours compounds with a hit. Of some 83,000 tested, about 20% had one in any assay.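 48-hour exposure, single concentration, 96-well plates; percent growth endpoint where 0 means no net growth. Active: below 10.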 Values without a mark were called inactive. Calls of active or inactive are those of the source.

system: MDA-MB-468 breast; assay: NCI-60 one-dose screen, 48 h (100 = growth as untreated, 0 = no growth, -100 = all killed); settings: 10 µM unless noted

SMILES | growth
Cn1cc(-c2nc(N)nnc2-c2c[nH]c3ccc(Br)cc23)c2cc(Br)ccc21 | 6.33% (active)
COC(=O)/C=C1/SC(=Nc2ccc(F)cc2)N(CCc2c[nH]c3ccc(O)cc23)C1=O | 36%
CCN(CC)CCSCCN(CC)CC | 93.4%
C[C@@H]1CC[C@@]2(OC1)O[C@H]1C[C@H]3[C@@H]4CC=C5C[C@@H](O[C@@H]6O[C@H](CO)[C@@H](O[C@@H]7O[C@@H](CO)[C@H](O)[C@H]7O)[C@H](O)[C@H]6O[C@@H]6O[C@@H](C)[C@H](O)[C@@H](O)[C@H]6O)CC[C@]5(C)[C@H]4CC[C@]3(C)[C@H]1[C@@H]2C | -40.3% (active)
NC(=O)c1c(NC(=O)c2ccc(Cl)cc2)sc2c1CCC(=O)C2 | 88.5%
Cc1cc(O)c(C(C)C)cc1N | 8.67% (active) and -40.1% (active)
O=C(CSc1nc(-c2ccccc2)cn1-c1ccc(Cl)cc1)c1ccc([N+](=O)[O-])cc1 | 72.5%
O=C(CNc1nc2ccccc2s1)Nc1ccc(-c2nc3ccccc3s2)cc1 | -17.8% (active)
CNc1ncc(-c2ccc(C(F)(F)F)cc2)c(NC2CCCCCC2)n1 | 74.9%
O=C1Nc2ccccc2Oc2ccc(S(=O)(=O)CC3CO3)cc21 (stereo not given) | -5.7% (active)
Clc1nc(Nc2ccccc2)nc(Nc2ccccc2)n1 | 57.3%
CCOc1nc(-c2ccccc2)cc2c(O)c(C(=O)N/N=C/c3ccc(N(C)C)cc3)[nH]c(=O)c12 | 158%
Cc1ccccc1N1C(=O)c2cc(S(N)(=O)=O)c(Cl)cc2NC1C (stereo not given) | 119%
CN(Cc1ccccc1)c1nc(Cl)c(C2CC(c3ccc(F)cc3)=NN2C=O)s1 (stereo not given) | 77.5%
Nc1ccc(-c2cc3c(Nc4ccc(OCc5cccc(F)c5)c(Cl)c4)ncnc3s2)cc1 | 14.2%
N=C(N)c1ccc(-c2ccc(-c3ccc(Cl)cc3)s2)s1 | -71.2% (active)
O=C(N/N=C\c1ccc(-c2ccc(Br)cc2)o1)c1cc2oc(-c3cccc(C(F)(F)F)c3)cc2[nH]1 | 126%
O=C(O)CC1Cc2ccccc2C1C(=O)O (stereo not given) | 106%
COc1ccc(C=C2c3ccccc3-c3ccccc32)cc1 | 41.3%
Brc1ccc2[nH]cc(-c3nn4cc(-c5nccs5)nc4s3)c2c1 | 51.2%

SMILES | growth
CCOc1ccc(C2N(c3cc(OC)c(OC)c(OC)c3)C(=O)C2(F)F)cc1 (stereo not given) | 34.9%
COc1ccc(NC(=O)CSc2nc(C)c(C(C)=O)n2-c2ccc(Cl)cc2)cc1 | 98.8%
CC(O)CCC(C)[N+](=O)[O-] (stereo not given) | 107%
CC1=C(C)C(=O)C(Nc2cccc(C)c2)=C(Br)C1=O | -43.1% (active)
CNC(=O)c1cc(Oc2ccc(NC(=O)Nc3ccc(Cl)c(C(C)(C)C)c3)c(F)c2)ccn1 | 7.76% (active)
O=c1c2cc(F)ccc2sc2c(NCCO)nc3ccccc3c12 | 80.3%
CCOC(=O)c1c(-c2ccc(Cl)cc2)c(C#N)c(=O)n(-c2ccccc2CC)c1N | 98.9%
COc1ccc(S(=O)(=O)N2CCOCC2)cc1NC(=O)c1[nH]c(C)c2c1CCCCC2=O | 105% and 47.2%
Cc1ccc(-c2nn(Cc3cn(-c4cc(C)nc5ccccc45)nn3)c3ncnc(N)c23)cc1 | 15.4%
O=C(N/N=C/c1c(Cl)cccc1Cl)c1ccc(C(F)(F)F)nc1Nc1cccc(C(F)(F)F)c1 | 11.9%
CCOC(=O)c1ccc2c(c1)ncn2-c1ccc(NC(=O)Nc2cccc(C)c2)cc1 | 116%
CC(CN1CCN(CCOCCO)CC1)CN1c2ccccc2Sc2ccc(Cl)cc21 (stereo not given) | 40.9%
CN(C)c1cccc2c(S(=O)(=O)N[C@H]3CC[C@H]4[C@@H]5CCc6cc(O)ccc6[C@H]5CC[C@]34C)cccc12 | 34.5%
CN1CCN(Cc2ccc(NC(=O)c3[nH]ncc3Nc3ncnc4sccc34)cc2)CC1 | 15.8%
COc1cc(NC(=O)CSc2nc3ccc(C)cc3c(=O)n2-c2ccccc2)cc(OC)c1OC | 69.8%
COc1cc(C=O)ccc1OC1OC(COC(C)=O)C(OC(C)=O)C(OC(C)=O)C1OC(C)=O (stereo not given) | 100%
CCCCCC(=O)Oc1ccc(/C(=C(\C)c2ccccc2)c2ccc(OCCN(CC)CC)cc2)cc1 | 61.5%
COc1ccc(C(=O)Cn2c(C(=O)c3ccc(Cl)cc3)nc3ccccc32)cc1 | 63.9%
COc1ccc(/C(C)=C(\c2ccc(Cl)cc2)c2ccc(OCCN3CCCCC3)cc2)cc1F | 15.7%
CCCNc1nc2ccccc2c2c(=O)c3cccc(Cl)c3sc12 | 36.2%
